Measurements: the supplement of paper PMC6555819

tested on: VDR:RXRa (NR concentration 270 nM, RXRa partner concentration 90 nM); assay: PBM binding z-score (relative to random genomic background probes); higher = stronger binding; sequences stand for … in GC…GCGATTGACAGCGTAGAATGAAGG
Experimental: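 Protein-binding microarray (Agilent 4x180K custom design, double-stranded 60-nt probes: 5' GC cap, 34-nt variable region, 24-nt constant primer region; full probe sequence given). Purified or IVT nuclear receptor:RXRα heterodimers (3:1 NR:RXRα, mostly 270:90 nM) or homodimers were incubated for 1 h in PBS with 2% milk and no ligand, then detected with Alexa488 antibodies. Fluorescence from o1-orientation probes (~5 replicates averaged) was converted to z-scores against 500 random hg19 background probes. Variable regions are seed direct-repeat (DR0–DR5) sites, all their single-nucleotide variants and half-site ablations.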

Sequence | PBM binding z-score
TCCAGTAGGTTAGTCGGGGCATTCAGCCAACATA | 2.47
CCGAGAAGGTTATGGGGCATTCAGGCAACGGTGA | 0.66
GTAACGAGGGCAAGTTGATAGCAGAGTTTGATGG | 1.09
GCTGCTAGGTCAACTGATGGTCAGCGAAAGCTCG | 1.73
CCTATTGGGCCAAAAAGGTCATTGATGCCGATAA | 5.02
ATACCAAGGGGATCGTGAGGTCGTTGATACTAAC | 1.88
CAAACTAGGTCAGCGGAAGGTCAAAGTCCGCATG | 5.07
CCTACTGGGACAAAAAGGTCATTGATGCCGATAA | 4.78
TCGAGCAGGCCAGAGGGTCACTCAAGAGGTACGG | 1.48
AGTCAAAGTCCATCTAGGTAACGTAAGATATGCT | 0.131
ATACCAAGGTGATCGTGAGGTCGTTGAAACTAAC | 3.53
TCTTGTAGATCAAGCACGTTAAGAAAGCCTGAGT | 0.187
TCATATAGGTAAACGTGAAAGTCGAACGATATGA | 0.503
TAGCCTAGGTCATTCAGTGGCCAGTATAGAAAGC | 2.43
ACTAGCAGGCCAAGGGTCACTAAAGATTAGTCCG | 2.62
CGAACTAGGTCAGATCAGGACAGTGAAGGATGAT | 1.12
TAGCCTAGGTCATTGGGCCAATATAGTACGCATC | 2.33
TCTTGTACATCAGCAGGTTAAGAAAGCTGGCCAA | 0.622
CCTGCTAGGTCATGGTCAGCTATTCTACAGTATG | 1.52
GCTACTAGGTCAGGTTGGTCAGCTAACGGGTACG | 0.914

Sequence | PBM binding z-score
AGAATGAGGTTATGCGTAGATCAGGGAAGAAAGT | 1.15
TGTCAAAGTTCAAAGGTAACGTGAGTATCCACAC | 5.2
ACTATTAGTTGATACGAGGGCAACCGATAGGTTG | 0.867
ATCGAAAGCTCGAAGGTGAGTATACCCACCCGAA | -0.463
TGTAGCAGGCCAGAGGGTCACTCAAGAGGTACGG | 1.46
CCTACTGGGCCATTCAGGGGTCATTGATCATATG | 4.82
GCAGACAGGTGAAACGTAGGTAACTCAGGGTGGC | -0.315
GCTTGTAGATCAAGGTTAATAAAGACTAAGCTAA | -0.00898
ACTCGGAGGACAAAGGTCAGAGTTACGCCAGTGA | 3.42
CCTTTCGGGTCACTCCAGGTTATAGCATCGGAGT | 4.19
GCTAGTTGGTCAGTGAAAGGTCACACACCGGTCG | 4.14
ATCCAAAGGTCGACGAGGTGAGTATACACCGTTT | 5.23
CCGACTGGGGCAAAGGTTACTATACTCAGTACGA | 1.12
CCGAGTAGGTTATTGGGCATTCAGGCAACGGTGA | -0.494
ACAGGCAGGTGATGAAGGTAACTCAGGCTATCAT | -0.0607
GCTAGTTGGACAGTAAAAGGTCACACACCGGTCG | 3.84
GGCACGAGGGCATTCGAGTTGATAGCATGGCGAT | 3.54
GCTAGCAGGCCATTTGGGTTACTCAATGACGGGC | -0.436
GATACAGGGTCCGCTAGAGGCCAGAGTATGGAAA | -0.544
CGTCCAAGGTCAATGTCAGTGAAAGAGACTCGAA | 3.45
